# Measured values reported in the supplement of paper PMC6555819.
# Assays:
# Test in all cases: PBM binding z-score (relative to random genomic background probes); higher = stronger binding; sequences stand for … in GC…GCGATTGACAGCGTAGAATGAAGG
# [1] = system: FXR:RXRa (NR concentration 270 nM, RXRa partner concentration 90 nM)
# Outline: (§1)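 For binding z-scores, the reference was random background probes on custom Agilent 4×180K protein-binding microarrays. These arrays were incubated 1 h with ligand-free nuclear receptor dimers in PBS pH 7.4, 2% milk, 0.02% Triton X-100, 1 mM DTT, 0.2 mg/mL BSA and 0.4 mg/ml salmon testes DNA. Fluorescence was scanned after antibody detection of each partner (one per run) and regression-normalized.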
# [2] = system: LXRa:RXRa (NR concentration 270 nM, RXRa partner concentration 90 nM)
# Outline: as §1
# [3] = system: LXRa homodimer (NR concentration 270 nM)
# Outline: as §1
# [4] = system: LXRb:RXRa (NR concentration 270 nM, RXRa partner concentration 90 nM)
# Outline: as §1
# [5] = system: LXRb homodimer (NR concentration 270 nM)
# Outline: as §1
# [6] = system: PPARa:RXRa (NR concentration 270 nM, RXRa partner concentration 90 nM)
# Outline: as §1
# [7] = system: PPARg:RXRa (NR concentration 180 nM, RXRa partner concentration 90 nM)
# Outline: as §1
# [8] = system: PPARg:RXRa 270nM:90nM, anti-RXR (NR concentration 270 nM, RXRa partner concentration 90 nM)
# Outline: as §1
# [9] = system: PPARg:RXRa 30nM:10nM, anti-RXR (NR concentration 30 nM, RXRa partner concentration 10 nM)
# Outline: as §1
# [10] = system: PPARg:RXRa 90nM:30nM, anti-RXR (NR concentration 90 nM, RXRa partner concentration 30 nM)
# Outline: as §1
# [11] = system: PPARg:RXRa DBDmut IVT, anti-RXR (DBD mutation: RXRa K156A/R161A, NR concentration 270 nM, RXRa partner concentration 90 nM)
# Outline: as §1
# [12] = system: PPARg:RXRa IVT, anti-PPARg (NR concentration 270 nM, RXRa partner concentration 90 nM)
# Outline: as §1
# [13] = system: PPARg DBDmut:RXRa IVT, anti-PPARg (DBD mutation: PPARg1 K132A/R137A, NR concentration 270 nM, RXRa partner concentration 90 nM)
# Outline: as §1
# [14] = system: PPARg DBDmut IVT, anti-PPARg (DBD mutation: PPARg1 K132A/R137A, NR concentration 270 nM)
# Outline: as §1
# [15] = system: PPARg homodimer (NR concentration 180 nM)
# Outline: as §1
# [16] = system: PXR:RXRa (NR concentration 270 nM, RXRa partner concentration 90 nM)
# Outline: as §1
# [17] = system: PXR homodimer (NR concentration 270 nM)
# Outline: as §1
# [18] = system: RARa:RXR (NR concentration 270 nM, RXRa partner concentration 90 nM)
# Outline: as §1
# [19] = system: RARa homodimer (NR concentration 270 nM)
# Outline: as §1
# [20] = system: RARb:RXRa (NR concentration 270 nM, RXRa partner concentration 90 nM)
# Outline: as §1
Sequence,PBM binding z-score [1],PBM binding z-score [2],PBM binding z-score [3],PBM binding z-score [4],PBM binding z-score [5],PBM binding z-score [6],PBM binding z-score [7],PBM binding z-score [8],PBM binding z-score [9],PBM binding z-score [10],PBM binding z-score [11],PBM binding z-score [12],PBM binding z-score [13],PBM binding z-score [14],PBM binding z-score [15],PBM binding z-score [16],PBM binding z-score [17],PBM binding z-score [18],PBM binding z-score [19],PBM binding z-score [20]
GCTGCTAGGTCAACTGGTGGTCAGCTAAAGCTCG,4.15,3.04,-0.00351,1.99,-0.442,3.55,2.75,3.48,0.603,2.25,4.77,4.33,-0.118,-0.735,2.55,1.61,-0.644,3.34,-0.0343,4.23
TCTGCTACGTCAACGATGGTCAGCTAATCTGCTA,-0.231,-0.136,-0.622,-0.384,-0.541,-0.191,0.00276,0.525,1.6,1.1,0.824,-0.0517,-0.273,0.303,-1.54,-0.555,-0.856,-0.492,-1.62,-0.0266
AGAATGCGGTTAAGATCAGGGAAACAGAATACAT,-0.249,-0.195,-0.0658,-0.185,-0.913,-0.181,0.331,0.0448,0.301,0.258,-0.441,-0.00811,0.624,0.11,0.393,-0.295,-0.312,-0.225,0.513,-0.152
CAAACTAGGTCACAAAGGTCAAAGTCCGTGCGTA,7.43,6.7,7.48,6.59,3,6.49,10.3,8.31,7.58,8.55,8.59,8.71,2.54,2.7,7.19,6.69,11.9,7.63,4.27,5.46
TTTTGTAGATCAAAGGTTAAGAAAGCCGAAGCCT,1.35,2.03,0.327,2.09,0.386,5.08,9.51,8.59,8.23,9.36,1.61,3.98,0.975,1.12,1,2.05,-0.0288,3.17,0.339,2.07
TAGCCTAGGTCATGCGCGCCAGTATAGTGTCGGC,4.7,3.47,0.451,2.36,0.289,3.98,2.68,2.89,0.197,1.79,2,3.17,0.974,0.266,2.85,1.55,-0.618,2.62,-0.473,3.74
CGAACTAGGACAGAACAGGACAGTGAAGGATGAT,-0.286,-0.561,-0.364,-0.706,-0.58,-0.0263,1.23,0.13,0.00825,0.0847,3.37,2.51,0.329,1,-0.301,-0.366,-0.302,-0.649,0.312,0.117
ACAGACAAGTGATGAAGGTAACTCAGGCTATCAT,-0.375,-0.259,-0.503,-0.446,-0.469,-0.37,0.531,-0.282,-0.0857,-0.2,-0.565,-0.0204,0.0249,-0.152,-0.0362,-0.39,-0.0518,-0.0214,0.43,-0.307
ATCGAAAGGTCGAGGTGAGCATAGAGAAAGGGAA,4.16,3.42,-0.0507,2.7,0.363,4.61,3.46,3.8,1.66,2.84,0.593,2.74,0.675,0.756,1.39,2.2,-0.0822,3.17,0.169,4.27
AGAATGAGGTTATACATAGATCAGGGAAGAAAGT,1.88,2.05,0.223,1.56,0.151,3.07,2.28,1.87,0.974,1.4,2.35,1.91,1.44,1.27,1.21,1.43,0.76,1.9,0.765,1.6
CGATCTAGGTCAGAACAGGACAGTGAAGGATGAT,1.41,0.482,-0.161,0.206,-0.143,2.84,4.82,3.88,1.41,2.78,6.87,6.77,1.59,1.33,0.826,0.571,-0.0995,1.13,0.466,2.66
CCTACTGGGCCGAAGGTCATTGATTCCAATGCTC,2.23,2.47,1.02,2.44,-0.461,4.85,9.28,9.02,8.18,10.3,1.48,5.21,-0.502,-0.797,1.81,2.9,0.597,3.05,0.247,2.88
AGTCAAAGTTCATCTAGGTAGCGTAAGATATGCT,6.22,6.03,4.76,3.76,1.66,4.61,6.29,6.38,3.49,5.38,0.422,2.98,1.02,1.02,2.55,4.98,6.74,3.75,1.85,4.8
CCTACTGGGCCACAGGTCATTGATTCCAATGCTC,1.51,1.55,1.48,2.12,0.443,4.11,8.34,7.57,6.11,7.68,4.78,5.99,-0.262,-0.356,1.06,1.75,0.334,2.03,-0.37,2.26
